Assay outcomes from PubChem BioAssay.
Rows were chosen to be rich in hits. Some 5.7% of all compounds tested hit in one or more screens of this group.
hgDAF-12 ag – H. glycines DAF-12 receptor agonists, primary screen, cell-based, luminescence, HEK293, GAL4 fusion, UAS-luciferase; Nuclear hormone receptor DAF-12 (Heterodera glycines), GAL4 fusion; HEK293 GAL4-hgDAF12 UAS-luciferase reporter, agonist luminescence; normalized to butyrate control; activation, % at 6.8 µM; actives 1.8% (n = 370,000);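 active = activation above a cutoff set at the mean of all screened compounds plus 3 SD, cut at about 10% in these data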;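 also: 0% = DMSO wells and 100% = sodium butyrate wells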
DAX1 inh-1 – DAX1 (NR0B1) inhibitors, primary screen, cell-based, HEK293, Gal4-DAX1, luciferase luminescence. Nuclear receptor subfamily 0 group B member 1 (Homo sapiens), P51843. HEK293 Gal4-DAX1 luciferase reporter. inhibition, % at 6.75 µM. actives 0.99% (n = 340,000). AID 504766, 2011;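 active = inhibition above the mean over all tested compounds plus 3 SD, cut at about 4.2% in these data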;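 also: 0% = DAX1-transfected cells with DMSO and 100% = empty-vector control cells with DMSO; inhibition shows as a rise in luminescence from relieved DAX1 repression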
AHR activator – AHR activators, primary screen, cell-based, luminescence, luciferase reporter, human | AHR-responsive luciferase reporter cells | activation, % at 5 µM | actives 2.5% (n = 320,000); in the data active = activation above about 47%;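 also: 0% = vehicle wells and 100% = reference agonist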
hcDAF-12 act – H. contortus DAF-12 nuclear receptor activators, primary screen, cell-based, luminescence, HEK293, lit1-tk-luc reporter | HEK293 hcDAF-12 lit1-tk-luc reporter; 0% DMSO, 100% Δ7-dafachronic acid | activation, % at 6.8 µM | actives 1.4% (n = 370,000) | AID 652067, 2013;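 active = activation above the mean of all tested compounds plus 3 SD, cut at about 5.5% in these data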;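 also: 100% = response to 3 µM Δ7-dafachronic acid high control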
DAX1 inh-2 – DAX1 (NR0B1) inhibitors on StAR promoter, primary screen, cell-based, luminescence, SF-1 (NR5A1), full-length DAX-1; inhibition, % at 6.8 µM; HEK293T StAR-luciferase reporter, SF-1/DAX-1 repression relief; actives 1.1% (n = 370,000);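 active = inhibition above the mean over all tested compounds plus 3 SD, cut at about 3.6% in these data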;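 also: 0% = DAX-1 cells with DMSO and 100% = cells lacking DAX-1 with DMSO; higher inhibition means more luminescence from relief of DAX-1 repression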
ssDAF12 agonist – S. stercoralis DAF-12 nuclear receptor activators, primary screen, cell-based, luminescence, HEK293, GRIP1 co-expression, lit1-tk-luc. Nuclear hormone receptor DAF-12 (Strongyloides stercoralis). HEK293 ssDAF-12/GRIP1 lit1-tk-luc reporter; % of 3 µM dafachronic acid response. activation, % at 6.8 µM. actives 1% (n = 370,000). AID 652126, 2013;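 active = activation above the mean over all tested compounds plus 3 SD, cut at about 0.9% in these data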;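 also: 0% = DMSO-only wells and 100% = 3 µM delta7-dafachronic acid wells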
* marks the source's active call; other numbers are inactive results; . = not tested or not shown.

SMILES	hgDAF-12 ag	DAX1 inh-1	AHR activator	hcDAF-12 act	DAX1 inh-2	ssDAF12 agonist
COc1ccc(NC(=O)CS(=O)CC(=O)N2CCN(C3CCCC3)CC2)cc1 (centres undefined)	-1	1	-1	-1	1	0
COc1ccccc1/C=C/C=N/NC(=O)c1cnccn1	8	-1	18	0	0	-1
O=C(O)Cc1sc(Nc2cccc3ccccc23)nc1-c1ccccc1	-2	0	61*	1	4.3*	0
O=c1c(Br)c(N2CCCC2)cnn1-c1ccccc1	12*	0	-5	5.6*	3	0
CC1CCCC(C)N1C(=O)COc1ccc(F)cc1 (centres undefined)	-1	0	1	-1	0	-1
CCOC(=O)/C(=N\Nc1ccc(OC)cc1)c1csc(Nc2ccccc2)n1	2	-1	9	1	-1	-1
COc1ccc(C/C(N)=N/O)cc1	1	0	-3	0	0	-1
CS(=O)(=O)N1CCC(C(=O)N2CCN(C(c3ccccc3)c3ccccc3)CC2)CC1	1	2	5	-1	0	-2
COc1ccc(N(CCCN2C(=O)c3cccc4cccc(c34)C2=O)C(=O)c2cccnc2)cc1	1	-1	75*	-2	0	-1
CCOC(=O)c1sc(NC(=O)c2cc3ccccc3o2)nc1C	4	1	-8	1	3	-1
N/C(=N\OC(=O)c1cccc(Br)c1)c1ccncc1	10	1	53*	2	1	0
CCc1nc(SCC(=O)c2cccs2)c2oc3ccccc3c2n1	-1	2	57*	1	0	-1
COc1ccc(-n2cc(C(=O)c3ccc4ccccc4c3O)cn2)cc1	1	0	12	2	0	0
Cc1ccc(CS(=O)Cc2ccc(C(=O)N3CCN(C4CCCCC4)CC3)o2)cc1 (centres undefined)	3	0	3	-1	0	-1
CCCCCn1c(=O)[nH]c2cc(C(=O)O)ccc2c1=O	-2	0	0	-2	0	-2
COC(=O)C(=O)C/C(=N/Nc1ncnc2ccccc12)c1ccc(Cl)cc1	0	-1	58*	4	0	0
CCn1cc(CN2CCC(n3nccc3NC(=O)CCc3ccccc3)CC2)cn1	-2	1	3	1	1	0
O=C(NC(Cc1c[nH]c2ccccc12)C(=O)OCC(=O)c1cccc2ccccc12)c1cccs1 (centres undefined)	3	1	14	6.1*	0	-1
Clc1ccc(-c2nnc(CCc3ccccc3)o2)c(Cl)c1	8	3	6	5.8*	2	0
CC(C)CN1CCC(=O)N(CCOc2ccccc2)CC1	3	4.3*	9	2	1	0
O=c1[nH]c(CSc2nc3ccccc3[nH]2)nc2c1cnn2-c1ccccc1	-6	-5	1	-5	-2	-2
C=C(C)CC(NCCc1ccccc1)c1ccco1 (centres undefined)	-3	-2	.	5	0	0
Cc1nc2sc(C(N)=O)c(N)c2c(C)c1CC(=O)c1ccccc1	12*	0	8	0	1	-1
Cn1c(=O)c2c(ncn2CC(O)CNc2ccc(F)cc2)n(C)c1=O (centres undefined)	1	-1	-1	-1	0	-1
CCC(=O)Oc1ccc(C(=O)Nc2ccccc2C(=O)NCC(C)C)cc1	1	-3	2	0	-1	-2
SMILES	hgDAF-12 ag	DAX1 inh-1	AHR activator	hcDAF-12 act	DAX1 inh-2	ssDAF12 agonist
CCCNC(=S)N1CCC(C(=O)c2ccc(F)cc2)CC1	-1	0	-1	-3	0	-1
CCCCC12CN3CC(C)(CN(C1)C31C(=O)N(C)c3ccc(C)cc31)C2=O (centres undefined)	-1	0	8	1	0	-1
CCn1c(CSc2nc3ccccc3[nH]2)nc2cc(C(=O)O)ccc21	3	0	60*	2	0	0
CC(C)[C@H](NC(=O)NCc1ccco1)C(=O)O	-1	1	0	-1	0	-1
COc1ccc(-c2cc(C(=O)N(C)Cc3ccccc3F)c3ccccc3n2)cc1OC	-4	-1	71*	-2	-3	-2
O=C(/C(=C/O)N=Nc1ccc(Cl)cc1)c1ccncc1	-1	-1	73*	-2	0	0
Cc1cc(NC(=O)CSc2ccc3nnc(-c4cccs4)n3n2)no1	1	0	49*	-2	1	-1
CN(C)Cc1nnnn1-c1ccccc1	-2	4.9*	0	0	0	-1
COc1ccc(N=CC2=C(Nc3ccc(OC)cc3)c3c(C)nn(-c4ccccn4)c3CC2)cc1	.	.	11	.	.	.
CC(=O)N1CCn2c3ccc(C)cc3c3cccc1c32	3	3	71*	0	1	-1
CCOC(=O)c1c(NC(=O)CC2Nc3cc(C)c(C)cc3NC2=O)sc(C)c1C (centres undefined)	-2	1	10	-2	0	-1
C/C(CC(=O)Nc1ccc(Cl)cc1C(F)(F)F)=N\NC(N)=S	-1	.	1	0	-1	-1
CCCCC(=O)NS(=O)(=O)c1ccc(N=NN2CCOCC2)cc1	4	0	2	0	0	-1
O=C(c1cc2ccccc2oc1=O)N(Cc1ccc(F)cc1)C1CCS(=O)(=O)C1 (centres undefined)	3	4.5*	0	3	2	0
COc1ccccc1OCC(=O)Nc1ccc(S(=O)(=O)Nc2nccs2)cc1	-3	-2	-1	-1	0	-1
Cc1cc(O)c(C2(C(F)(F)F)NCCNC2=O)cc1C (centres undefined)	1	0	1	0	0	-1
CC(=O)c1c(C)[nH]c(C(=O)COc2ccc3ccc(=O)oc3c2)c1C	-3	-1	56*	-2	-4	-1
